Assay results published in the supplement of paper PMC11634586.
Values without a mark were called inactive.

Test system: NCI-H1688
Test: inhibition of cell viability relative to untreated control (fraction); higher = stronger growth inhibition, active = 0.5 or more
Details: 30 µM; 24 h
Outline: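 Values are inhibition of cell viability expressed as a fraction, derived from viability normalised to untreated cells. NCI-H1688 small cell lung cancer cells in 96-well plates were exposed to a natural compound library (TargetMol) at 30 µM for 24 h at 37°C with 5% CO2, and Cell Counting Kit-8 absorbance at 450 nm was then read.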

Structure (SMILES)	inhibition of cell viability
C[C@H](CCC(=O)NCC(=O)O)[C@H]1CC[C@H]2[C@@H]3[C@H](O)C[C@@H]4C[C@H](O)CC[C@]4(C)[C@H]3C[C@H](O)[C@]12C [Glycocholic acid]	-0.11
O=C(/C=C/c1ccc(O)c2oc(-c3ccc(O)c(O)c3)cc12)O[C@H](Cc1ccc(O)c(O)c1)C(=O)O [Salvianolic Acid C]	0.0822
CC(C)(S)[C@@H](N)C(=O)O [Artamine]	0.0772
